# tim10-1 inh: tim10-1 yeast growth inhibition. S. cerevisiae tim10-1 ts strain growth, BacTiter-Glo, 24 h. inhibition, % at 20 µM. 330,000 tested, 2.2% active. AID 463190;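 active = inhibition of at least 40%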;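 note: mutant grown at 25 °C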
# V-ATPase pH: alters yeast V-ATPase proton transport; S. cerevisiae, pHLuorin cytosolic pH fluorescence; response, % at 10 µM; 350,000 tested, 0.37% active; AID 504577; in the data active = response mostly above about 7.3%, no sharp cut-off; inactive = mostly below about 5.4%; note: actives read high
# TIM10 inh: growth inhibitors of TIM10 yeast strain | S. cerevisiae TIM10 strain growth, BacTiter-Glo luminescence, 24 h | inhibition, % at 10 µM | 330,000 tested, 1.4% active;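 active = inhibition of 40% or more at the single tested concentration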;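 note: wild-type TIM10 isogenic control strain grown at permissive 25 °C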
# tim23-1 inh: growth inhibitors of tim23-1 mutant yeast; inhibition, % at 20 µM; AID 463212; S. cerevisiae tim23-1 growth, BacTiter-Glo luminescence, 24 h; 330,000 tested, 1.3% active;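 active = growth inhibition of the mutant yeast at or above 50%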;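 note: temperature-sensitive mutant grown at 25 °C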
# PfHsp90 yeast 2: inhibits growth of yeast expressing Plasmodium falciparum Hsp90 | S. cerevisiae expressing PfHsp90, BacTiter-Glo ATP, 48 h; yeast lacking PDR1 and PDR3 efflux regulators | inhibition, % at 9.4 µM | 310,000 tested, 0.32% active | AID 504621;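 active = every replicate shows inhibition above about 80%, whatever the replicate mean, limit read from the data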
# TIM10 conf: confirmation of TIM10 yeast growth inhibitors; inhibition, % at 10 µM; 4,600 tested, 63% active; S. cerevisiae tim10 strain growth, BacTiter-Glo luminescence, 24 h; shares compounds with TIM10 inh;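 active = inhibition of yeast growth at or above a set limit in either of two replicates at 10 µM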; note: this counterscreen used the strain with wild-type TIM10
# Numbers stand for hits; – = inactive; · = no result shown. Sampled rows, rich in hits. Any-hit rate of the full collection: about 3.7%.
SMILES,tim10-1 inh,V-ATPase pH,TIM10 inh,tim23-1 inh,PfHsp90 yeast 2,TIM10 conf
CC(C)Cn1c(C(C)C)nc([N+](=O)[O-])c1S(=O)(=O)c1ccc(F)cc1,–,–,40,–,–,–
COc1ccc(N2CCN(C(C)C(=O)Nc3nnc(C)s3)CC2)cc1 (configuration not stated),–,–,–,–,–,·
CC/C(=N\NC(C)=O)c1ccc(OC(F)F)cc1,–,·,–,–,·,·
N/C(=N\OC(=O)c1ccncc1)c1cccc([N+](=O)[O-])c1,–,–,–,–,–,·
COc1cccc(/C=N/NC(=O)c2cc(-c3ccccn3)nc3ccccc23)c1O,–,–,45,–,–,–
Cc1ccc(NC(=O)COC(=O)Cc2cccs2)cc1S(=O)(=O)N1CCOCC1,–,–,97,–,–,–
O=C(Nc1cccc(Cl)c1)c1cc(S(=O)(=O)NCCc2ccc(Cl)cc2)ccc1F,–,·,41,–,–,51
O=C(c1cc(Cl)nc2ccccc12)N1CCN(S(=O)(=O)c2cccc(C(F)(F)F)c2)CC1,–,–,–,–,–,·
Cc1nnc(NC(=O)CSc2nnc(CC(=O)Nc3ccccc3Cl)n2C)s1,–,–,–,–,–,·
Cc1occc1-c1nnc(SCC(=O)Nc2ccccc2)n1C,–,–,–,–,–,·
O=C(NC(=S)Nc1ccc(CN2CCOCC2)cc1)c1ccc(-c2ccc(Br)cc2)o1,–,·,–,–,·,·
COc1ccc(-c2cc(=Nc3ccc(C)cc3)c3ccccc3o2)cc1,–,–,55,–,–,47
COc1ccc(-c2ccc(SCC(=O)c3cccs3)nn2)cc1,–,–,43,–,·,–
CC12CC(c3ccccc3O1)N(C(=O)c1ccco1)C(=S)N2c1ccc(F)cc1 (configuration not stated),–,–,42,–,–,40
N#C/C(=C/c1cccs1)c1nc2ccccc2[nH]1,–,–,50,–,–,–
Cc1cc(C(=O)NCc2ccccc2)no1,–,–,–,–,–,·
CC(C)c1ccc(S(=O)(=O)N2CCN(C(=S)NCc3ccco3)CC2)cc1,–,–,49,–,–,–

# Bioassay records as filed in PubChem.
